This is a sample that favours compounds with a hit; in the whole collection about 0.45% have one here.
MBNL1 CUG block = inhibitors of human MBNL1 binding to CUG repeat RNA. Q9NR56. TR-FRET MBNL1-His/biotin-(CUG)12 binding, 665/545 ratio. Potency, µM (top dose mostly 57.5 µM), actives largely listed as inhibitors. 280,000 tested, 0.036% active. AID 2675; active means well fitted inhibition curve with a large enough effect in the signal ratio, with a control signal flat, not every such curve was filed as active; inconclusive means small, poorly fitted or top-dose-only effect, or effect the other way, or a change in a side signal; inactive means no such curve, though single readings can be large or run the other way; the % refers to the signal ratio
Target sequence (Q9NR56 whole entry, looked up): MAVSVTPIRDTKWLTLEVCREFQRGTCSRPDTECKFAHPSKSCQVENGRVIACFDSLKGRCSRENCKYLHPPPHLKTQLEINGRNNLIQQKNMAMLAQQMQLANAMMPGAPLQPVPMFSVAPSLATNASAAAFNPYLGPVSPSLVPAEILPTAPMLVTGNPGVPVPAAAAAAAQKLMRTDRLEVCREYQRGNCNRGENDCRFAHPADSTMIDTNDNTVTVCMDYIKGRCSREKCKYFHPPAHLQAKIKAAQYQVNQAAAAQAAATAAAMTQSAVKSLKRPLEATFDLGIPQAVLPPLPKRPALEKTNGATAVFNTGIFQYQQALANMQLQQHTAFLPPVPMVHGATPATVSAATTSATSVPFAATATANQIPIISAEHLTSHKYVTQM
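TR-FRET between His-tagged MBNL1 and biotin-(CUG)12 RNA, detected with Tb anti-His antibody (0.055 ng/ul) and streptavidin-XL665 (5 nM), 60 min at room temperature. Compounds titrated 92 nM to 58 uM; 665/545 nm ratio normalized to buffer and complex controls.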
Menin MLL FP FL = displaces fluorescein MLL peptide from human menin; Fluorescence polarization, fluorescein-MLL peptide displacement from menin; FP activity change, % at 61.4 µM; 290,000 tested, under 10 active; AID 1766; active means well fitted curve in the direction sought with a large enough effect in the polarisation, not every such curve was filed as active; inconclusive means small, poorly fitted or top-dose-only effect, or effect the other way, or a change in a side signal; inactive means no such curve, though single readings can be large or run the other way; the % refers to the polarisation
pAkt inh = Akt phosphorylation inhibition. Neuro2A IGF-stimulated pAkt S473 HTRF, 20 min; hits give low values. 360,000 tested, 0.32% active. AID 651550. activity change, % for hits at 50 µM; in the data active means activity change below about -80%; inconclusive means mostly about -51% to -80%
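Single-point screen (50 µM final compound) in Neuro2A cells stimulated 20 min with 6 nM IGF at 37 deg C. After lysis, Ser473-phosphorylated Akt read by HTRF (ex 330 nm, em 615/665 nm) as the 665/615 ratio.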
CXXC DNA block = inhibitors of human MLL CXXC domain-DNA interaction; MLL-CXXC / FITC-HOXA9 DNA fluorescence polarization; Potency, µM (titrated, usually from 115 µM), hits mostly inhibitors; 290,000 tested, 0.037% active; AID 2662; active means well fitted inhibition curve with a large enough effect in the polarisation, with a control signal flat, not every such curve was filed as active; inconclusive means small, poorly fitted or top-dose-only effect, or effect the other way, or a change in a side signal; inactive means no such curve, though single readings can be large or run the other way; the % refers to the polarisation
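Fluorescence polarization: 7 uM MLL-CXXC (stock) preincubated 5 min with compounds, then 50 nM fluorescein-HOX-A9 DNA (stock) added; 30 min ambient. Buffer 50 mM Tris-HCl pH 7.5, 50 mM NaCl, 1 mM DTT, 0.05% BSA.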
ASM inhibitor = human S-ASM enzyme inhibition. P17405. placental ASM, HMU-PC fluorogenic substrate, 60 min. Potency, µM (series often up to 57.5 µM), actives largely listed as inhibitors. 340,000 tested, 0.006% active
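qHTS format. ASM enzyme prepared from human placenta hydrolyses the fluorogenic substrate HMU-PC0 (9 uM final) over 60 min at 37 °C after a 10 min compound preincubation.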
Menin-MLL TR inh = inhibitors of human menin-MLL interaction, mutant MLL peptide | Potency, µM (series often up to 61.6 µM), actives largely listed as inhibitors | O00255 | Menin + Texas Red MLL mutant peptide, fluorescence polarization | AID 1768 | 270,000 tested, 0.23% active; active means well fitted inhibition curve with a large enough effect in the polarisation, with a control signal flat, not every such curve was filed as active; inconclusive means small, poorly fitted or top-dose-only effect, or effect the other way, or a change in a side signal; inactive means no such curve, though single readings can be large or run the other way; the % refers to the polarisation
MLL CXXC FP-Fl = inhibitors of human MLL CXXC domain-DNA interaction. shares compounds with CXXC DNA block. MLL CXXC-DNA binding, fluorescein FP. Potency, µM (series often up to 345 µM), usual class: inhibitors. 200 tested, 70% active. AID 624160; further: nearly all actives have a fitted effect of over 80% in size
MLL CXXC TxRed = disrupts human MLL CXXC domain binding to DNA, Texas Red; shares compounds with CXXC DNA block; MLL CXXC-DNA binding, Texas Red fluorescence polarization; Potency, µM (highest dose often 345 µM), most hits filed as inhibitors; 200 tested, 40% active; further: nearly all actives have a fitted effect of over 75% in size
MLL CXXC HTRF = MLL CXXC-DNA interaction inhibition, HTRF readout; AID 624162; shares compounds with CXXC DNA block; Potency, µM (highest dose often 172 µM), most hits filed as inhibitors; MLL CXXC-DNA binding, HTRF, biochemical; 210 tested, 30% active; further: nearly all actives have a fitted effect of over 80% in size
A number is an active result; ! = a repeat was not active. Unless noted, the call rests on the fitted dose curve; in most records, active means well fitted inhibition curve with a large enough effect; inconclusive means small, poorly fitted or top-dose-only effect; inactive means no such curve, though single readings can be large or run the other way.

What do the screens show for `CCn1c(CSc2ncn[nH]2)nc2cc(C(=O)O)ccc21`?
MBNL1 CUG block: inconclusive; Menin MLL FP FL: inactive; pAkt inh: inactive; CXXC DNA block: inconclusive; ASM inhibitor: inactive; MLL CXXC FP-Fl: inactive; MLL CXXC TxRed: 126µM; MLL CXXC HTRF: inactive

Results for CC(=O)c1c(C)[nH]c(C(=O)NC2CCCCC2)c1C ?
MBNL1 CUG block: inactive; Menin MLL FP FL: inactive; pAkt inh: inactive; CXXC DNA block: inactive; ASM inhibitor: inactive; Menin-MLL TR inh: inactive

Results for Nc1ccc2cccc(O)c2c1 ?
pAkt inh: inactive; ASM inhibitor: inactive

What do the screens show for `O=C(O)C1=CC(=C(c2ccc(O)c(C(=O)O)c2)c2ccc(O)c(C(=O)O)c2)C=CC1=O`?
Menin MLL FP FL: inactive; CXXC DNA block: 10µM; Menin-MLL TR inh: inactive; MLL CXXC FP-Fl: 13µM; MLL CXXC TxRed: 18µM; MLL CXXC HTRF: 2.4µM

How did CC(=O)c1c(O)cc(O)cc1CC(=O)O do in these assays?
MBNL1 CUG block: inactive; pAkt inh: inactive; CXXC DNA block: inconclusive; ASM inhibitor: inactive; MLL CXXC FP-Fl: 142µM; MLL CXXC TxRed: inactive; MLL CXXC HTRF: inactive

Results for CC(C)(C)n1nnnc1C(c1ccccn1)N1CCN(C(c2ccccc2)c2ccccc2)CC1 (stereo not drawn) ?
MBNL1 CUG block: inactive; Menin MLL FP FL: inactive; pAkt inh: inactive; CXXC DNA block: inactive; ASM inhibitor: inactive; Menin-MLL TR inh: inconclusive

Results for C=Cc1c(C)c2cc3[nH]c(cc4nc(cc5nc(cc1[nH]2)C(C)=C5CCC(=O)O)C(CCC(=O)O)=C4C)c(C)c3C=C ?
MBNL1 CUG block: inconclusive; Menin MLL FP FL: inactive; pAkt inh: inactive; CXXC DNA block: 20µM!; ASM inhibitor: inactive; Menin-MLL TR inh: inconclusive; MLL CXXC FP-Fl: inconclusive; MLL CXXC TxRed: 45µM; MLL CXXC HTRF: 39µM

What do the screens show for `CCSc1nnc(NC(=O)c2nc(S(=O)(=O)Cc3ccc(F)cc3)ncc2Cl)s1`?
MBNL1 CUG block: inactive; pAkt inh: inactive; CXXC DNA block: inconclusive; ASM inhibitor: inactive; MLL CXXC FP-Fl: 22µM; MLL CXXC TxRed: 100µM; MLL CXXC HTRF: 9.7µM

What do the screens show for `CNC(=O)c1cc2c(=O)n3cc(C)ccc3nc2n(C(C)C)c1=N`?
MBNL1 CUG block: inconclusive; Menin MLL FP FL: inactive; pAkt inh: inactive; CXXC DNA block: inactive; ASM inhibitor: inactive; Menin-MLL TR inh: inactive

How did C/C=C/C1=CC2=CC(=O)C(C)(OC(=O)c3c(C)cc(O)cc3O)C(=O)C2=CO1 (stereo not drawn) do in these assays?
Menin MLL FP FL: inconclusive; Menin-MLL TR inh: inactive

How did COc1ccccc1NC(=S)NC(C)=O do in these assays?
MBNL1 CUG block: inactive; Menin MLL FP FL: inactive; pAkt inh: inactive; CXXC DNA block: inconclusive; ASM inhibitor: inactive; Menin-MLL TR inh: inactive; MLL CXXC HTRF: inactive

What do the screens show for `O=C(Nc1ccccc1)OC1CCS(=O)(=O)C1` (stereo not drawn)?
MBNL1 CUG block: inactive; Menin MLL FP FL: inactive; pAkt inh: inactive; CXXC DNA block: inactive; ASM inhibitor: inactive; Menin-MLL TR inh: inactive

Results for O=C(COC(=O)c1ccc(Br)o1)Nc1ncc(Cl)cc1Cl ?
MBNL1 CUG block: inactive; Menin MLL FP FL: inactive; pAkt inh: inactive; CXXC DNA block: inactive; ASM inhibitor: inactive; Menin-MLL TR inh: inactive

What do the screens show for `Cc1nc2[nH]c(=S)[nH]c2cc1Br`?
MBNL1 CUG block: inactive; Menin MLL FP FL: inactive; pAkt inh: inactive; CXXC DNA block: inactive; ASM inhibitor: inactive; Menin-MLL TR inh: inactive

What do the screens show for `CCOC(=O)C1=C(C)NC2=C(C(=O)C(C(=O)OCC)C(c3cccc(OC)c3)C2)C1c1ccccn1` (stereo not drawn)?
MBNL1 CUG block: inactive; Menin MLL FP FL: inactive; pAkt inh: inactive; CXXC DNA block: inactive; ASM inhibitor: inactive; Menin-MLL TR inh: inactive

What do the screens show for `O=C1C2C(c3ccccc3)CC=CC2[C@H](c2ccc(C(F)(F)F)cc2)N1Cc1ccccc1` (stereo partly drawn)?
MBNL1 CUG block: inactive; Menin MLL FP FL: inactive; pAkt inh: inactive; CXXC DNA block: inconclusive; ASM inhibitor: inactive; MLL CXXC FP-Fl: 22µM; MLL CXXC TxRed: inactive; MLL CXXC HTRF: inactive

How did Cc1nc2cnc(N(C)C)nc2n(C[C@H]2CCCO2)c1=O do in these assays?
Menin MLL FP FL: inactive; Menin-MLL TR inh: inactive

How did COc1cc(/C=C2/C(=O)NN(c3ccc(Cl)cc3)C2=O)cc(Br)c1O do in these assays?
MBNL1 CUG block: inactive; Menin MLL FP FL: inconclusive; pAkt inh: inactive; CXXC DNA block: inconclusive; ASM inhibitor: inactive; Menin-MLL TR inh: inconclusive

How did CN(C)C1=C(Cl)C(=O)N(c2ccc(Cl)c(Cl)c2)C1=O do in these assays?
MBNL1 CUG block: inactive; Menin MLL FP FL: inactive; pAkt inh: inactive; CXXC DNA block: inconclusive; ASM inhibitor: inactive; MLL CXXC FP-Fl: 179µM; MLL CXXC TxRed: inactive; MLL CXXC HTRF: inconclusive

What do the screens show for `COc1ccc(C(=O)NCCNc2nc3c(C)cccc3cc2C#N)cc1OC`?
MBNL1 CUG block: inactive; Menin MLL FP FL: inactive; pAkt inh: inactive; CXXC DNA block: inactive; ASM inhibitor: inactive; Menin-MLL TR inh: inactive

What do the screens show for `CC1CC(=O)c2cnc(Nc3ccccc3)nc2C1` (stereo not drawn)?
MBNL1 CUG block: inactive; Menin MLL FP FL: inactive; pAkt inh: inactive; CXXC DNA block: inactive; ASM inhibitor: inactive; Menin-MLL TR inh: inactive

Results for Nc1c(S(=O)(=O)O)cc(Nc2ccc(Nc3nc(Cl)nc(Nc4ccc(S(=O)(=O)O)cc4)n3)c(S(=O)(=O)O)c2)c2c1C(=O)c1ccccc1C2=O ?
MBNL1 CUG block: inconclusive; Menin MLL FP FL: inactive; CXXC DNA block: 10µM; Menin-MLL TR inh: inconclusive; MLL CXXC FP-Fl: 18µM; MLL CXXC TxRed: 18µM; MLL CXXC HTRF: 6.1µM

How did COC(=O)c1ccc2c(c1)SC1=C(CCCC1=O)N2 do in these assays?
MBNL1 CUG block: inconclusive; Menin MLL FP FL: inconclusive; pAkt inh: inactive; CXXC DNA block: 28µM; ASM inhibitor: inactive; Menin-MLL TR inh: inconclusive; MLL CXXC FP-Fl: 100µM; MLL CXXC TxRed: 142µM; MLL CXXC HTRF: inactive
